Records with an inconclusive call do not appear. A call without a number means that no potency is given here. Activity calls are given as the source filed them. The call rests on the fitted dose curve; in most records, active means well fitted cell-killing curve with a large enough effect; inconclusive means small, poorly fitted or top-dose-only effect, or effect the other way; inactive means no such curve, though single readings can be large or run the other way.
Potency means the concentration at half of the fitted maximal effect.

In this assay the test system is CAOV3. As to the kind of experiment: Confirmatory qHTS for gynecologic anti-cancer compounds from libraries of approved drugs and bioactive compounds. Further: nearly all actives have a fitted effect of over 55% in size. The note with it: gynecologic cancer cell panel viability, ATPlite luminescence, 48 h; series mostly up to 57.6 µM. Summed up:
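Seeding 1,000 cells per well preceded overnight (16 h) attachment, after which 48 h drug treatment across 57.5 uM–0.977 nM (11 points) was applied. Remaining cellular ATP, detected by ATPlite luminescence, defined IC50.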
For the compound `CCC(=O)O[C@H]1CC[C@H]2[C@@H]3CCC4=CC(=O)CC[C@]4(C)[C@H]3CC[C@]12C`, the Potency entry is “inactive”.

Regarding `CCN1CCN(C(=O)Cc2ccc(Nc3ncc(F)c(Nc4ccc(C(=O)Nc5ccccc5Cl)cc4)n3)cc2)CC1`, the Potency entry was “inactive”.

Regarding `C[C@]12CC[C@H]3[C@@H](CCC4=CC(=O)CC[C@@H]43)[C@@H]1CC[C@@H]2OC(=O)CCc1ccccc1`, the Potency result was “inactive”.

For `CCOc1ccccc1-n1c(C(C)N2CCN(C(=O)COc3ccc(Cl)cc3)CC2)nc2ccccc2c1=O` (centres undefined), the Potency entry was “inactive”.

For `CCNC(=O)C[C@@H]1N=C(c2ccc(Cl)cc2)c2cc(OC)ccc2-n2c(C)nnc21`, the Potency is 1220 nM (active).

Take `C=C(C)[C@H]1Cc2c(ccc3c2O[C@@H]2COc4cc(OC)c(OC)cc4[C@@H]2C3=O)O1`: the Potency result is “inactive”.

Take `O=C(O)Cc1ccccc1`: the Potency entry is “inactive”.

Turning to `C[C@H]1CCC/C=C/C2C[C@H](O)C[C@H]2[C@H](O)/C=C/C(=O)O1` (some centres undefined), the Potency was 306 nM (active).

For the compound `C/C=C(/C)C(=O)O[C@H]1C(C)=C2[C@H]([C@@H]1OC(=O)CCCCCCC)[C@@](C)(OC(C)=O)C[C@H](OC(=O)CCC)[C@@]1(O)[C@H]2OC(=O)[C@@]1(C)O`, the Potency was 9680 nM (active).

Values taken from PubChem BioAssay AID1345085 (National Center for Advancing Translational Sciences (NCATS), 2018).
